PubChem BioAssay (Tox21)
Records with an inconclusive call do not appear. A call without a number means that no potency is given here. Unmarked numbers belong to inactive results. Active and inactive are the calls of the source. Unless noted, calls come from the whole dose curve; as a rule, active = well fitted curve in the direction sought with a large enough effect in the repeat runs; inconclusive = weak or mixed curves; inactive = no such curve, though single readings can be large; an effect the other way counts as inactive or inconclusive.

Key:
[1] = qHTS assay to identify small molecule that activate the aryl hydrocarbon receptor (AhR) signaling pathway - cell viability counter screen (AID 743086); note: nearly all actives have a fitted effect of over 45% in size; note: potency is the fitted concentration of half-maximal effect
In short: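 HepG2-AhR-luc (HG2L7.5c1) cells, 4000/well, treated 24 h at 37 C with compound; viability measured as CellTiter-Fluor fluorescence after 30 min in the same wells as the luciferase read.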

[2] = molecular target: Peroxisome proliferator-activated receptor gamma (Homo sapiens) (UniProt P37231); experiment: qHTS assay to identify small molecule agonists of the peroxisome proliferator-activated receptor gamma (PPARg) signaling pathway (AID 743094; active = well fitted activation curve with a large enough effect in the signal ratio in the repeat runs, not every such curve was filed as active; the % refers to the signal ratio)
Chain of Peroxisome proliferator-activated receptor gamma (Homo sapiens) (P37231 whole entry, looked up): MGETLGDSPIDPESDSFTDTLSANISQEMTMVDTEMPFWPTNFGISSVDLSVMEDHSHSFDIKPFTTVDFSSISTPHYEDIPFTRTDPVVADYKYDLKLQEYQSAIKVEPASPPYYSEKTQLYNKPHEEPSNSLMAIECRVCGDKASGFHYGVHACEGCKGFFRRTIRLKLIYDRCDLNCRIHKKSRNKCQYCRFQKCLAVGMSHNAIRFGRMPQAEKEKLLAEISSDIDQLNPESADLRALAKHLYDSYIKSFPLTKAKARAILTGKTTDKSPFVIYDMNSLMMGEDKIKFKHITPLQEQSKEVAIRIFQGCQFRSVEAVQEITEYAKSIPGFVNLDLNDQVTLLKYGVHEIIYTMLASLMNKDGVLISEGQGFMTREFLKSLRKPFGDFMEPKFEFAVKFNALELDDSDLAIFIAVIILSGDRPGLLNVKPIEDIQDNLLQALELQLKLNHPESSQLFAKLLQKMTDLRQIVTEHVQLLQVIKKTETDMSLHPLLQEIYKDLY
In short: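 HEK293H PPARg-bla cells, 5 h settle at 37C/5% CO2; compound (DMSO) 17 h, 37C; B/G FRET substrate 1 h RT; fluorescence intensity read-out. qHTS format.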

[3] = qHTS assay to identify small molecule antagonists of the peroxisome proliferator-activated receptor gamma (PPARg) signaling pathway - cell viability counter screen (AID 743194); note: nearly all actives have a fitted effect of over 55% in size
In short: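 Cytotoxicity counter screen in PPARg-bla HEK293H cells, same wells as reporter assay. Compounds plus 50 nM rosiglitazone (final) for 17 h at 37 C, then viability read by CellTiter-Glo luminescence.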

[4] = qHTS assay for small molecule agonists of the antioxidant response element (ARE) signaling pathway (AID 743202; active = well fitted activation curve with a large enough effect in the signal ratio in the repeat runs, not every such curve was filed as active; the % refers to the signal ratio)
In short: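 HepG2 ARE-bla cells; 16 h treatment at 37 C; FRET-based beta-lactamase fluorescence read after 2 h substrate incubation at room temperature.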

[5] = qHTS assay for small molecule agonists of the antioxidant response element (ARE) signaling pathway - cell viability counter screen (AID 743203; calls by dose curve; note: nearly all actives have a fitted effect of over 55% in size)
In short: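 Luminescence read-out (CellTiter-Glo, 30 min at room temperature) measured cell viability in the same wells as the ARE beta-lactamase reporter. HepG2 ARE-bla cells were treated with compounds for 16 hrs at 37C/5% CO2.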

[6] = qHTS assay for small molecule activators of the heat shock response signaling pathway - cell viability counter screen (AID 743209); note: nearly all actives have a fitted effect of over 50% in size; note: potency is the fitted concentration of half-maximal effect
In short: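 HSE-bla HeLa; 1500 cells/well; overnight 37 C, 5% CO2; compound 5 h 37 C; LiveBLAzer B/G substrate 2.5 h RT; CellTiter-Glo 30 min RT; luminescence.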

[7] = qHTS assay for small molecule activators of the heat shock response signaling pathway (AID 743210; active = well fitted activation curve with a large enough effect in the signal ratio in the repeat runs, with a control signal flat, not every such curve was filed as active; the % refers to the signal ratio; note: potency is the fitted concentration of half-maximal effect;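 for activation: HeLa cells with beta-lactamase reporter driven by heat shock elements; series mostly up to about 63 µM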)
In short: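 Following overnight attachment, HSE-bla HeLa cells received test compounds for 5 h at 37 C; beta-lactamase activity was then detected via FRET substrate fluorescence.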

[8] = qHTS assay to identify small molecule agonists of the peroxisome proliferator-activated receptor delta (PPARd) signaling pathway - cell viability counter screen (AID 743211); note: nearly all actives have a fitted effect of over 55% in size
In short: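 Viability of GeneBLAzer PPARd UAS-bla HEK293H cells was assessed after 17 h compound incubation at 37C, using CellTiter-Glo reagent added after the reporter read and luminescence recorded 30 min later.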

[9] = qHTS assay to identify small molecule antagonists of the peroxisome proliferator-activated receptor delta (PPARd) signaling pathway - cell viability counter screen (AID 743213); note: nearly all actives have a fitted effect of over 50% in size
In short: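 Agonist-stimulated (L165041, 300 nM final) HEK293H PPARd UAS-bla cells are exposed to compounds for 17 h at 37 C, and ATP-based luminescence (CellTiter-Glo) from the same wells reports cytotoxicity.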

[10] = molecular target: Bile acid receptor (Homo sapiens) (UniProt Q96RI1); experiment: qHTS assay to identify small molecule antagonists of the farnesoid-X-receptor (FXR) signaling pathway (AID 743217; active = well fitted inhibition curve with a large enough effect in the signal ratio in the repeat runs, not every such curve was filed as active; the % refers to the signal ratio)
Chain of Bile acid receptor (Homo sapiens) (Q96RI1 whole entry, looked up): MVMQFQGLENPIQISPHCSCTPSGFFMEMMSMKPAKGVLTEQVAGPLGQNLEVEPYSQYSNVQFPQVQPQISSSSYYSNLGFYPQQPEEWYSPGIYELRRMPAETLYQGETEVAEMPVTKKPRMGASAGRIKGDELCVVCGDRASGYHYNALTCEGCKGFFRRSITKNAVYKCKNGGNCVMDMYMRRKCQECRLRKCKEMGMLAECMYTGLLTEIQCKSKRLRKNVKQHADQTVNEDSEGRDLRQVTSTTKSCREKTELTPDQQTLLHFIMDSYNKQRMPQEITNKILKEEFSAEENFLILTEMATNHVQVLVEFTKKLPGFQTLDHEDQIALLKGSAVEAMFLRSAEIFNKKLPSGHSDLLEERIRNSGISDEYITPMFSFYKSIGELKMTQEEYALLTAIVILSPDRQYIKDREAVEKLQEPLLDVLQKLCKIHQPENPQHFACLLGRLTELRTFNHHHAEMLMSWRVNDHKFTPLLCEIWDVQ
In short: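 Read-out: beta-lactamase FRET fluorescence (LiveBLAzer B/G substrate, 2 h, room temperature) in GeneBLAzer FXR-UAS-bla HEK 293T cells. Compounds were co-dosed with 50 uM chenodeoxycholic acid (final) and incubated 16 h at 37 °C.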

[11] = qHTS assay to identify small molecule agonists of the farnesoid-X-receptor (FXR) signaling pathway - cell viability counter screen (AID 743218); note: nearly all actives have a fitted effect of over 45% in size
In short: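 Luminescence from CellTiter-Glo, read after 30 min at RT, reports viability of GeneBLAzer FXR-UAS-bla HEK 293T cells treated 16 h with compounds in the wells used for the beta-lactamase reporter.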

[12] = molecular target: Bile acid receptor (Homo sapiens) (UniProt Q96RI1); experiment: qHTS assay to identify small molecule agonists of the farnesoid-X-receptor (FXR) signaling pathway (AID 743220; active = well fitted activation curve with a large enough effect in the signal ratio in the repeat runs, not every such curve was filed as active; the % refers to the signal ratio)
In short: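 FXR-UAS-bla HEK 293T cells carrying a UAS-driven beta-lactamase reporter were plated for 5 h at 37C/5% CO2, then exposed to DMSO-dissolved Tox21 10K compounds for 16 h at 37C. A LiveBLAzer B/G FRET substrate was loaded for 2 h at room temperature before fluorescence reading.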

[13] = qHTS assay to identify small molecule antagonists of the farnesoid-X-receptor (FXR) signaling pathway - cell viability counter screen (AID 743221; active = well fitted cell-killing curve with a large enough effect in the repeat runs, not every such curve was filed as active; note: nearly all actives have a fitted effect of over 50% in size)
In short: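 Quantitative HTS of the Tox21 10K library run in parallel with the beta-lactamase reporter read. HEK 293T cells carrying a UAS-driven bla reporter got compound and 50 uM CDCA (final) for 16 h; ATP-based luminescence followed.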

[14] = molecular target: Vitamin D3 receptor (Homo sapiens) (UniProt P11473); experiment: qHTS assay to identify small molecule agonists of the vitamin D receptor (VDR) signaling pathway (AID 743222; calls by dose curve)
Chain of Vitamin D3 receptor (Homo sapiens) (P11473 whole entry, looked up): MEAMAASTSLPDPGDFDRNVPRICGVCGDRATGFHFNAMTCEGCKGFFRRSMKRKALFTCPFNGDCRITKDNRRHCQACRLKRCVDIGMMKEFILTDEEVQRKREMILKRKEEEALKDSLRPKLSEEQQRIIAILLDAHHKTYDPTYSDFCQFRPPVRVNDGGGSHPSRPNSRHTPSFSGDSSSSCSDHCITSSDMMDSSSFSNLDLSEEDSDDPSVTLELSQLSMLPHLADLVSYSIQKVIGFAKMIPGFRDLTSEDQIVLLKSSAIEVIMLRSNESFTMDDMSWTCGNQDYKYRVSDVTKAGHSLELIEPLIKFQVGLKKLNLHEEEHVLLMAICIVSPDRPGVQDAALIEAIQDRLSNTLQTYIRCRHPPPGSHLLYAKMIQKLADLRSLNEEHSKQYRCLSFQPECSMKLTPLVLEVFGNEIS
In short: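 Beta-lactamase reporter readout (LiveBLAzer B/G FRET, 2 h RT) in VDR-bla cells after 16 h compound treatment at 37C, 5% CO2; cells pre-incubated 4 h before pin transfer of DMSO solutions.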

[15] = qHTS assay to identify small molecule agonists of the vitamin D receptor (VDR) signaling pathway - cell viability counter screen (AID 743224); note: series mostly up to about 63 µM; nearly all actives have a fitted effect of over 50% in size
In short: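 Cytotoxicity counter screen: VDR-bla cells, 16 h compound exposure at 37C, 5% CO2; CellTiter-Glo luminescence, 30 min RT, same wells as bla read.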

[16] = molecular target: Peroxisome proliferator-activated receptor gamma (Homo sapiens) (UniProt P37231); experiment: qHTS assay to identify small molecule antagonists of the peroxisome proliferator-activated receptor gamma (PPARg) signaling pathway (AID 743191; calls by dose curve; note: nearly all actives have a fitted effect of over 30% in size; note: potency is the fitted concentration of half-maximal effect)
In short: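 GeneBLAzer PPARg UAS-bla HEK293H cells, 5 h post-plating, exposed to compounds 17 h at 37C. LiveBLAzer B/G FRET substrate added for 1 h at room temperature; beta-lactamase reporter read by fluorescence intensity.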

[17] = molecular target: Peroxisome proliferator-activated receptor delta (Homo sapiens) (UniProt Q03181); experiment: qHTS assay to identify small molecule agonists of the peroxisome proliferator-activated receptor delta (PPARd) signaling pathway (AID 743212; calls by dose curve)
Chain of Peroxisome proliferator-activated receptor delta (Homo sapiens) (Q03181 whole entry, looked up): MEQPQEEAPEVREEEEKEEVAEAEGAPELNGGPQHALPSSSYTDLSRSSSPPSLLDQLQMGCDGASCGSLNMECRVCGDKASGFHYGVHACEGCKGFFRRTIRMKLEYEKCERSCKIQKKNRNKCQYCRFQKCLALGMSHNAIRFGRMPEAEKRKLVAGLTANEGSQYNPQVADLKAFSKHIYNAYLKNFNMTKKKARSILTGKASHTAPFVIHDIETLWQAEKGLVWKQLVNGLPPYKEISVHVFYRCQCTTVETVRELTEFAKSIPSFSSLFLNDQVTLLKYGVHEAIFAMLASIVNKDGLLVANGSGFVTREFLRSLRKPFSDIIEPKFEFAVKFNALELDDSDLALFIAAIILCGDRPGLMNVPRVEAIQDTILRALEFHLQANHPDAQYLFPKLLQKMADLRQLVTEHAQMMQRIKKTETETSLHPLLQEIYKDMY
In short: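 Tox21 library screened in GeneBLAzer PPARd UAS-bla HEK293H cells. After compound treatment at 37 C, a FRET-based beta-lactamase substrate was applied for 2 h and fluorescence recorded.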

[18] = molecular target: Peroxisome proliferator-activated receptor delta (Homo sapiens) (UniProt Q03181); experiment: qHTS assay to identify small molecule antagonists of the peroxisome proliferator-activated receptor delta (PPARd) signaling pathway (AID 743215; active = well fitted inhibition curve with a large enough effect in the signal ratio in the repeat runs, not every such curve was filed as active; the % refers to the signal ratio; note: series mostly up to about 62 µM)
In short: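 HEK293H GeneBLAzer PPARd UAS-bla reporter cells; cpd + L165041 300 nM final, 17 h 37 C; LiveBLAzer B/G FRET substrate 2 h RT; fluorescence intensity read-out. Antagonist mode.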

[19] = molecular target: Vitamin D3 receptor (Homo sapiens) (UniProt P11473); experiment: qHTS assay to identify small molecule antagonists of the vitamin D receptor (VDR) signaling pathway (AID 743223; active = well fitted inhibition curve with a large enough effect in the signal ratio in the repeat runs, not every such curve was filed as active; the % refers to the signal ratio)
In short: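 Fluorescence from LiveBLAzer B/G FRET substrate, read after 2 h at room temperature, reflects beta-lactamase reporter activity in VDR-bla cells treated 16 h at 37C with compounds and agonist 1alpha,25-dihydroxyvitamin D3 (3 nM final).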

| SMILES | Potency [1] | Potency [2] | Potency [3] | Potency [4] | Potency [5] | Potency [6] | Potency [7] | Potency [8] | Potency [9] | Potency [10] | Potency [11] | Potency [12] | Potency [13] | outcome [14] | Potency [15] | Potency [16] | Potency [17] | Potency [18] | outcome [19] |
| --- | --- | --- | --- | --- | --- | --- | --- | --- | --- | --- | --- | --- | --- | --- | --- | --- | --- | --- | --- |
| O=C(CCCCCCCCC#CI)Oc1ccccc1 | inactive | inactive | inactive | inactive | inactive | inactive | inactive | inactive | inactive | inactive | inactive | inactive | inactive | inactive | inactive |  |  |  |  |
| CC1CC(O)CC(C)(C)C1 (stereo not given) | inactive | inactive | inactive |  | inactive | inactive |  | inactive | inactive |  |  |  | inactive | inactive |  | inactive | inactive | inactive |  |
| CO[Si](C)(OC)OC | inactive | inactive | inactive | inactive |  |  | inactive | inactive | inactive |  | inactive |  | inactive | inactive | inactive |  | inactive |  | inactive |
| Nc1ccc(Cl)cc1[N+](=O)[O-] | inactive | inactive | inactive | inactive | inactive | inactive |  | inactive | inactive |  | inactive |  | inactive | inactive | inactive |  | inactive | inactive | inactive |
| Nc1ccc(C(=O)OCCCOC(=O)c2ccc(N)cc2)cc1 | inactive | inactive |  |  |  |  | inactive |  | inactive | inactive | inactive |  | inactive |  | inactive | 43.6 µM (active) |  |  | inactive |
| C[C@@H]1C[C@H]2[C@@H]3CCC4=CC(=O)C=C[C@]4(C)[C@@]3(F)[C@@H](O)C[C@]2(C)[C@H]1C(=O)CO | inactive | inactive | inactive |  | inactive | inactive | inactive | inactive | inactive |  | inactive |  | inactive | inactive | inactive |  | inactive | inactive | inactive |
| CCCCCCCC/C=C\CCCCCCCC(=O)OC(CO)CO | inactive | inactive | inactive |  |  | 43.6 µM (active) |  |  | inactive |  | inactive |  | inactive |  | inactive |  |  |  |  |
| Oc1cc(O)c(Cl)cc1Cl | inactive | inactive | inactive |  | inactive | inactive | 50.2 µM (active) | inactive | inactive |  | inactive | inactive | inactive | inactive |  | inactive | inactive | inactive | inactive |
| CC(C)(C)C(=O)O | inactive | inactive | inactive |  | inactive | inactive | inactive | inactive | inactive |  | inactive | inactive | inactive | inactive |  | inactive | inactive | inactive | inactive |
| CC1=NN(c2ccc(C(=O)O)cc2)C(=O)C1 | inactive |  | inactive | inactive | inactive | inactive | inactive | inactive | inactive |  | inactive |  | inactive | inactive | inactive | inactive | inactive | inactive |  |
| CCCCC(=O)O[C@]1(C(=O)CO)[C@@H](C)C[C@H]2[C@@H]3CCC4=CC(=O)C=C[C@]4(C)[C@@]3(F)[C@@H](O)C[C@@]21C | inactive | inactive | inactive |  | inactive | inactive | inactive | inactive |  |  | inactive |  | inactive | inactive |  | inactive | inactive | inactive | inactive |
| OCC1CC=CCC1 (stereo not given) | inactive | inactive | inactive | inactive | inactive | inactive | inactive | inactive | inactive |  |  |  | inactive | inactive | inactive |  | inactive |  | inactive |
| C=CC(C)=CCC=C(C)C | inactive | inactive | inactive |  | inactive | inactive |  | inactive | inactive |  |  |  |  | inactive |  |  |  |  | inactive |
| CC(COc1ccc(C(C)(C)C)cc1)OS(=O)OCCCl (stereo not given) | inactive | inactive | inactive | inactive | inactive |  | inactive | inactive | inactive |  | inactive |  | inactive |  | inactive | inactive | inactive |  | inactive |
| COc1cc2c(N3CCN(C(=O)Nc4ccc(OC(C)C)cc4)CC3)ncnc2cc1OCCCN1CCCCC1 | 23.7 µM (active) |  | inactive |  | inactive | inactive | inactive |  |  |  | inactive |  | inactive | inactive | inactive | inactive |  |  |  |
| C[Si]1(C)O[Si](C)(C)O[Si](C)(C)O1 | inactive |  | inactive |  | inactive | inactive | inactive | inactive | inactive |  | inactive |  | inactive | inactive | inactive | inactive | inactive |  | inactive |
| CCOC(=O)CC(=O)C(=O)OCC | inactive | inactive | inactive | inactive | inactive | inactive | inactive | inactive | inactive |  | inactive | inactive | inactive | inactive | inactive |  | inactive |  |  |
